Source: PubChem BioAssay (NCATS)
Inconclusive results are not listed. Where a call stands in place of a potency, no number is given. Unmarked numbers belong to inactive results. Activity calls are given as the source filed them. Calls come from the whole dose curve; as a rule, active = well fitted inhibition curve with a large enough effect; inconclusive = small, poorly fitted or top-dose-only effect; inactive = no such curve, though single readings can be large or run the other way.

Assays:
[1] = tested on: Zika virus NS2B-NS3 protease (unlinked complex); assay: Primary screen GU Rhodamine qHTS for Zika virus inhibitors: Unlinked NS2B-NS3 protease assay (AID 1347159); note: nearly all actives have a fitted effect of over 60% in size
How it was run: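 A qHTS format was used, with compound concentrations ranging up to 114 microM. Each compound was preincubated with 25 nM NS2B-NS3 protease, and the substrate was then added at 1.5 microM. Curves were fitted with a 4-parameter Hill model.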

[2] = tested on: Zika virus NS2B-NS3 protease (linked construct); assay: Primary screen NINDS Rhodamine qHTS for Zika virus inhibitors (AID 1347160); note: nearly all actives have a fitted effect of over 55% in size
How it was run: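 Kinetic fluorescence (Ex 480 nm, Em 540 nm) over 15 min with 1.5 microM Rhodamine110 peptide and 25 nM linked protease.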
Potency is the fitted concentration of half-maximal effect.

Row | SMILES | Potency [1] | Potency [2] | activity change, negative = inhibition [1]
1 | COC(=O)C(CC1CCCC1)c1ccc(S(C)(=O)=O)cc1 (configuration not stated) | inactive | inactive | 
2 | O=C(O)Cc1cn([C@@H]2O[C@H](CO)[C@@H](O)[C@H](O)[C@H]2O[C@@H]2O[C@H](CO)[C@@H](O)[C@H](O)[C@H]2O)c2ccccc12 | inactive | inactive | 
3 | CN1CCCC1Cc1c[nH]c2ccc(CCS(=O)(=O)c3ccccc3)cc12 (configuration not stated) | inactive | inactive | 
4 | COc1c(O[C@@H]2O[C@H](CO)[C@@H](O)[C@H](O)[C@H]2O)c(CCC(=O)O)cc2ccoc12 | inactive | inactive | 
5 | CC1C2=CC(=O)OC2(O)CC2C1C(OC(=O)c1ccccc1)C(OC(=O)c1ccccc1)C1(O)C2(C)CCC(O)C1(C)C(=O)O (configuration not stated) | inactive | inactive | 
6 | COc1cccc(C(=O)NCCNc2nc3cc(C)cc(C)c3cc2C#N)c1 | inactive | inactive | 
7 | O=C(OC[C@H]1O[C@H](O[C@H]2CO[C@H](CO)[C@@H](O)[C@@H]2O)[C@H](O)[C@@H](O)[C@H]1O)c1ccccc1 | inactive | inactive | 
8 | CCCC/C=C\CCCCCc1cc(=O)c2ccccc2n1C | inactive | inactive | 
9 | COc1c(C)c(OCC=C(C)C)cc2c1CNC2=O | inactive | inactive | 
10 | O=C(/C=C/c1ccc(O)cc1)O[C@H]1[C@H](OC2CCCCC2O)O[C@H](CO)[C@@H](O)[C@@H]1O (some centres not stated) | inactive | inactive | 
11 | COc1cc(OC)cc(-c2ccc3c(-c4ccc(F)cc4)[nH]nc3n2)c1 | inactive | inactive | 
12 | CC1(C)CCCC2(C)c3c4c(c(=O)oc(=O)c3=CCC12)=CCC1C(C)(C)CCCC41C (configuration not stated) | inactive | inactive | 
13 | C=C1[C@@H]2CC[C@@]3(C)[C@H](c4ccoc4)OC(=O)C[C@]13O[C@H]1CC(=O)C(C)(C)[C@H](C(O)C(=O)OC)[C@]12C (some centres not stated) | inactive | inactive | 
14 | O=C(O)c1ccnc2cc(-c3nc4ccccc4n3CCN3CCCCC3)sc12 | inactive | inactive | 
15 | Cc1nc2ccccc2c(-c2ccc3c4c(ccnc24)CCO3)c1[C@H](OC(C)(C)C)C(=O)O | inactive | inactive | 
16 | CC(=O)OC1(C)CC(O)C2(O)C=COC(OC3OC(CO)C(O)C(O)C3O)C12 (configuration not stated) | inactive | inactive | 

Row | SMILES | Potency [1] | Potency [2] | activity change, negative = inhibition [1]
17 | CC12CC34CC(O)C5C(CO)(CO)CC(=O)CC5(C)C3CC1C2C4 (configuration not stated) | inactive | inactive | 
18 | CC1(C)CC[C@]2(C(=O)O)CC[C@]3(C)C(=CCC4[C@@]5(C)C[C@@H](O)[C@H](O)[C@@](C)(CO)C5[C@H](O)C[C@]43C)[C@@H]2C1 (some centres not stated) | inactive | inactive | 
19 | CC(=O)OC1C(CO)OC(O[C@H]2[C@H](OC(=O)[C@]34CCC(C)(C)C[C@H]3C3=CCC5[C@@]6(C)CC[C@H](O[C@@H]7O[C@H](C(=O)O)[C@@H](O)[C@H](O[C@@H]8OC[C@@H](O)[C@H](O)[C@H]8O)[C@H]7O[C@@H]7O[C@H](CO)[C@H](O)[C@H](O)[C@H]7O)[C@@](C)(C=O)C6CC[C@@]5(C)[C@]3(C)C[C@H]4O)O[C@H](C)[C@H](OC3OC(C)C(OC4OCC(O)C(O)C4O)C(O)C3O)[C@@H]2O)C(O)C1O (some centres not stated) |  | inactive | 21.3% [at 19.1 µM]
20 | Oc1ccc(CC2NCCc3cc(O)c(O)cc32)cc1 (configuration not stated) | inactive | inactive | 
21 | CC1=C(C)C(=O)OC(C(C)C2C(O)CC3C4C5OC5C5(O)CC(OC6OC(CO)C(OC7OC(C)C(O)C(O)C7O)C(O)C6O)CC(O)C5(C)C4CCC32C)C1 (configuration not stated) | inactive | inactive | 
22 | C/C=C/C=C/C=C/C(=O)OC1C=C2C(O)OC(=O)[C@]2(O)[C@@]2(C)CCCC(C)(C)[C@H]12 (some centres not stated) | 6.31 µM (active) | 12.6 µM (active) | 
23 | CC(C)=CCC[C@](C)(O[C@@H]1O[C@H](CO)[C@@H](O)[C@H](O)[C@H]1O)[C@H]1CC[C@]2(C)[C@@H]1[C@H](O)CC1[C@@]3(C)CC[C@H](O)C(C)(C)C3[C@@H](O[C@@H]3O[C@H](CO)[C@@H](O)[C@H](O)[C@H]3O[C@@H]3O[C@@H](C)[C@H](O)[C@@H](O)[C@H]3O)C[C@]12C (some centres not stated) | inactive | inactive | 
24 | C=CC1(C)CC2CCC3C(C)(C(=O)O)CCCC3(C)C2=CC1=O (configuration not stated) | inactive | inactive | 
25 | C[C@@H]1O[C@@H](O[C@H]2[C@H](OC(=O)[C@]34CCC(C)(C)C[C@H]3C3=CCC5[C@@]6(C)CC[C@H](O[C@@H]7O[C@H](CO[C@@H]8OC[C@H](O)[C@H](O)[C@H]8O[C@@H]8OC[C@@H](O)[C@H](O)[C@H]8O)[C@@H](O)[C@H](O)[C@H]7O)C(C)(C)C6CC[C@@]5(C)[C@]3(C)C[C@H]4O)O[C@H](CO)[C@@H](O)[C@@H]2O)[C@H](O[C@@H]2O[C@H](CO)[C@@H](O)[C@H](O)[C@H]2O)[C@H](O)[C@H]1O[C@@H]1OC[C@@H](O)[C@H](O[C@@H]2OC[C@@H](O)[C@H](O)[C@H]2O)[C@H]1O (some centres not stated) |  | inactive | 2.96% [at 19.1 µM]
26 | Cc1ncc(NC(=O)c2ccc(CN3CCN(C)CC3)c(C(F)(F)F)c2)cc1Nc1nccc(-c2cccnc2)n1 | inactive | inactive | 
27 | COc1ccccc1CN[C@H]1CCCN[C@H]1c1ccccc1 | inactive | inactive | 
28 | CC1=C2C(=O)C=C(CO[C@@H]3O[C@H](CO)[C@@H](O)[C@H](O)[C@H]3O)[C@@H]2[C@H]2OC(=O)[C@H](C)[C@@H]2[C@@H](O)C1 | inactive | inactive | 
29 | CC1=C2C(=O)C=C(CO[C@@H]3O[C@H](CO)[C@@H](O)[C@H](O)[C@H]3O)[C@@H]2[C@H]2OC(=O)[C@H](C)[C@@H]2CC1 | inactive | inactive | 
30 | C=C1CC23CC(=O)C4C(CO)(CO)CCCC4(C)C2CCC1C3 (configuration not stated) | inactive | inactive | 
31 | CC1(C)[C@@H]2CC=C(CO[C@@H]3O[C@H](CO[C@@H]4OC[C@H](O)[C@H](O)[C@H]4O)[C@@H](O)[C@H](O)[C@H]3O)[C@H]1C2 | inactive | inactive | 
